Screening results from PubChem.
The full list was thinned out, with hits kept by preference.
AmpC detergent: blocks E. coli AmpC beta-lactamase in detergent assay; P00811; AmpC hydrolysis of nitrocefin, absorbance 480 nm, 0.01% Triton; Potency, µM (titrated, usually from 114 µM), without a hit: at the top dose activity change, negative = inhibition, most hits filed as inhibitors; 0.041% of 370,000 active; AID 485294;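 also: potency is read from the fitted curve at half-maximal effect; 0% = no-compound wells and -100% = no-enzyme wells; nearly all actives have a fitted effect of over 25% in size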
Target sequence (P00811 whole entry, looked up): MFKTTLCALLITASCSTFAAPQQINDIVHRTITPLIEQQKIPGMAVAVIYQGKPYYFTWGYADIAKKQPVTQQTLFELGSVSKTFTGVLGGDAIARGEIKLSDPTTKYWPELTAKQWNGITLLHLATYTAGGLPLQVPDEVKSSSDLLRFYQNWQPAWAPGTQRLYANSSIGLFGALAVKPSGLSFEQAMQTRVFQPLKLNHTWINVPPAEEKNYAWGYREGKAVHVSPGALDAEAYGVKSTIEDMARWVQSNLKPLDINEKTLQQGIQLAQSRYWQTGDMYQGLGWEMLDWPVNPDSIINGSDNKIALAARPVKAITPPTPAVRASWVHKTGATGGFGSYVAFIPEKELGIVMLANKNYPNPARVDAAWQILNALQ
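AmpC (5.3 nM in the dispensed reagent) in 20 mM phosphate pH 7.0 with 0.01% (detergent screen) or 0.0001% Triton X-100 was preincubated with compounds for 15 min at room temperature. Nitrocefin was then added from an 800 uM solution, and hydrolysis was followed at 480 nm.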
AmpC no deterg: blocks E. coli AmpC beta-lactamase in detergent-free assay; AmpC nitrocefin hydrolysis, absorbance 480 nm, 0.0001% Triton; Potency, µM (titrated, usually from 57.1 µM), for the others: at the top dose activity change, negative = inhibition, hits mostly inhibitors; 0.52% of 330,000 active; AID 485341;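 also: potency is read from the fitted curve at half-maximal effect; plate controls were no compound for no effect and no enzyme for full effect; nearly all actives have a fitted effect of over 20% in size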
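AmpC (5.3 nM in the dispensed reagent) in 20 mM phosphate pH 7.0 with 0.01% (detergent screen) or 0.0001% Triton X-100 was preincubated with compounds for 15 min at room temperature. Nitrocefin was then added from an 800 uM solution, and hydrolysis was followed at 480 nm.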
Shiga toxin inh: inhibitors of Shiga toxin in Vero cells; 9.2% of 290,000 active; Vero cells, Shiga toxin protein synthesis inhibition reporter; inhibition, % at 38.7 µM; in the data active = inhibition mostly above about 28%, no sharp cut-off; inactive = mostly below about 43%; also: 0% is about no effect
NS1 function inh: inhibitors of influenza NS1 protein function | Potency, µM (doses to about 46.1 µM), without a hit: top-dose activity, positive = more growth | 0.4% of 270,000 active; calls by dose curve; also: potency is read from the fitted curve at half-maximal effect; actives are rising curves; nearly all actives have a fitted effect of over 50% in size
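In this qHTS, NS1 from influenza A is expressed in budding yeast, where it slows growth. Cells are switched from glucose to 2% galactose medium (pH 6.0, -URA), treated with compound, and growth recovery is read at OD600.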
Cycloheximide cs: affects cycloheximide protein synthesis inhibition readout, counter-screen; cell reporter, cycloheximide protein synthesis inhibition counterscreen; max response, %; 12% of 300,000 active; AID 2314; in the data active = max response mostly above about 13%, no sharp cut-off; inactive = mostly below about 14%; also: read at 38.3 µM for the half of the compounds with a filed dose; 0% is about no effect
An asterisk follows results filed as active; ? = inconclusive; / = no result shown; + = active, no number; [ ] = another dose, or the depositor's remark. Unless noted, calls follow the shape of the dose curve; as a rule, active = well fitted curve in the direction sought with a large enough effect; inconclusive = small, poorly fitted or top-dose-only effect, or another doubt; inactive = no such curve, though single readings can be large; an effect the other way counts as inactive or inconclusive.

SMILES	AmpC detergent	AmpC no deterg	Shiga toxin inh	NS1 function inh	Cycloheximide cs
COc1ccc(CCNC(=O)C2CCN(c3nc4ccccc4nc3C(F)(F)F)CC2)cc1OC	3%	/	/	/	/
O=C(CSc1ncn[nH]1)Nc1ccc(Br)cc1F	-1%	-24%	40	3%	25*
COc1cc(C2=NOC(C(=O)NCc3ccco3)C2)cc(OC)c1OC (stereo not drawn)	5%	0%	8	-1%	-1
Cc1cc(C(=O)CSc2nnnn2-c2ccccc2)c(C)n1CC1CCCO1 (stereo not drawn)	-6%	-19%	49*	2%	58*
O=S(=O)(c1ccc(NC(=S)Nc2ccc3c(c2)OCO3)cc1)N1CCOCC1	9%	-20%	64*	11%	37*
O=CN1CCCN(Cc2nc(-c3cccc(Cl)c3)no2)CC1	4%	18%	24	-3%	28*
Cc1cccc(/N=C/c2nc(-c3ccccc3Br)oc2O)n1	4%	-31%	32	/	21*
N#C/C(C(=O)c1ccccc1)=C1/CCCCCN1	?	-13%	94*	-14%	44*
COc1cc(/C=C2\SC(=S)N(NC(=O)c3ccccc3OC)C2=O)ccc1O	-7%	-39%	26	8%	17*
CN(CCCNC(=O)Cn1c(=O)c2cccn2c2ccccc21)Cc1ccccc1	-4%	0%	-5	4%	-4
Cc1c(O)ccc(C(=O)COc2ccccc2F)c1O	-10%	-27%	86*	-42%	30*
O=c1nc(Nc2ccccc2)oc2ccccc12	-1%	-8%	53*	-4%	38*
CCc1ccc(NS(=O)(=O)c2ccc3[nH]cc(C(=O)NCc4ccc(C)cc4)c(=O)c3c2)cc1	0%	/	/	/	/
CC(C)(C)c1ccc(/C=C/C(=O)Nc2cccnc2)cc1	-1%	4%	70*	-37%	29*
O=C(Cn1cnc2ccccc2c1=O)Nc1ccc2c(c1)OCCO2	-12%	-1%	90*	-9%	46*
NNC(=O)c1cccc(COc2ccccc2Br)c1	1%	-16%	100*	21%	81*
CCOc1cccc2oc(-c3ccccc3Cl)cc(=O)c12	/	/	+	/	59*
Cc1cc(C(=O)O)c(C)n1-c1ccccc1	?	-11%	-11	-8%	-5
CC(=O)NN1C(=O)/C(=C/c2ccc(C(C)C)cc2)SC1=S	?	57%	19	10%	16*
COc1ccc(N(CC(=O)Nc2cc(C)ccc2C)S(=O)(=O)c2ccc(OC)c(OC)c2)cc1	1%	/	/	/	/
c1ccc(SCc2nc(-c3ccncc3)n[nH]2)nc1	1%	-3%	46*	/	16
COc1ccc(Cl)cc1C(=O)NCC(c1ccco1)N1CCCC1 (stereo not drawn)	3%	0.16µM*	2	0%	-2
NC(=O)C1(N2CCCCC2)CCN(CCCC(=O)c2ccc(F)cc2)CC1	/	/	-2	/	-6
Cc1cccc(C(=O)O)c1C[C@H]1NCC[C@H]2c3ccccc3N[C@@H]12	/	/	/	-3%	/
CCCCOC(=O)CSc1nnc(-c2ccc(C)cc2)o1	2%	/	/	/	/
SMILES	AmpC detergent	AmpC no deterg	Shiga toxin inh	NS1 function inh	Cycloheximide cs
COC(=O)C1=C(C)NC(C)=C(C(=O)OC)C1c1ccc(C)o1	-2%	1%	-1	-2%	-3
O=C(Nc1c(C(=O)Nc2ccc3c(c2)OCCO3)cnn1-c1ccccc1Cl)c1ccco1	-7%	-3%	149*	-20%	77*
CC(=O)c1sc(-c2ccc(Cl)cc2)cc1N	1%	-10%	35*	9%	27*
Cc1nc(C)c(C(=O)N/N=C/c2ccco2)s1	3%	-29%	-4	3%	10
COc1ccc(CCN2CC(C(=O)NCC3(O)CCCCC3)CCC2=O)cc1 (stereo not drawn)	-9%	16%	-11	-1%	-3
O=C(COc1ccc(-c2ccccc2)cc1)NNC(=O)NC1CCCCC1	-14%	-11%	-4	/	-1
Cc1ccc2ncc(S(=O)(=O)c3ccccc3)c(N3CCCCC3C)c2c1 (stereo not drawn)	?	-3%	-10	-26%	-4
Fc1ccc(-n2ncc3c(N4CCCCCC4)ncnc32)cc1	-4%	/	/	/	/
Cc1csc(SCC(=O)Nc2cccc3nsnc23)n1	-1%	0.22µM*	24	-24%	20*
CCOc1ccc(C2C(C(=O)c3ccco3)=C(O)C(=O)N2CCCn2ccnc2)cc1 (stereo not drawn)	4%	-5%	+	-14%	33*
O=C(O)c1cccc(NC(=S)NC(=O)c2ccc(-c3ccccc3)cc2)c1	0%	-26%	143*	8%	46*
O=C1CC(c2nnc(Cc3ccc(F)cc3)o2)CN1c1ccccc1 (stereo not drawn)	1%	/	/	/	/
COc1ccc(NC(=S)N2CCNC(=O)C2CC(=O)Nc2cccc(Cl)c2C)cc1 (stereo not drawn)	2%	50%	9	9%	5
CC(=O)Nc1cccc(NC(=O)c2ccc(C)c([N+](=O)[O-])c2)c1	4%	-25%	41	/	26*
CC(C)c1ccc(-c2noc(SCC(=O)N(C)c3ccc(F)cc3)n2)cc1	-9%	/	/	/	/
COc1ccc(-n2ccnc2SCC(=O)NC2CCCC2)cc1	1%	-7%	/	/	/
Cc1ccc(NC(=O)N(C2=NCC(C)S2)c2ccccc2)cc1 (stereo not drawn)	/	/	/	-36%	/
CCCNC(=O)OCCC12CC3CC(CC(C3)C1)C2	2%	-12%	25*	-14%	59*
CC(C)CCNC(=O)Cc1ccc(Nc2nc(=S)[nH]c3ccccc23)cc1	3%	16µM*	10	-10%	6
Cc1ccc(SCCNCc2ccco2)cc1	-2%	-6%	46	-9%	14*
COc1ccc(/C=N/c2c(-c3ccc(OC)cc3)nc3n2CCS3)cc1	-12%	1%	31	17%	15*
COc1ccccc1C(=O)c1cn(CC(=O)Nc2ccccc2F)c2nc(C)ccc2c1=O	3%	/	/	/	/
CCOc1ccc(NC(c2ccccn2)c2oc(CO)cc(=O)c2O)cc1 (stereo not drawn)	-1%	-13%	81*	1%	46*
Nc1c(-c2nc(-c3ccccc3Cl)no2)nnn1-c1ccccc1F	23%	/	/	/	/
N/C(=N\OC(=O)CCC1CCCC1)c1ccc([N+](=O)[O-])cc1	6%	-2%	26	/	19*
CC[C@]12c3[nH]c4cc(-c5ccco5)ccc4c3CCN1C(=O)[C@@H](CC(=O)NCCc1ccccn1)C[C@@H]2C(=O)N1CCN(C(=O)C2CC2)CC1	/	270%	/	/	/
COc1ccc(-c2csc(NC(=O)c3ccccc3C(=O)O)n2)cc1	-1%	-22%	16	/	7
CN(C)c1ccc(NC(=O)CSC2=Nc3ccccc3C3=NC(CC(=O)NCc4ccc5c(c4)OCO5)C(=O)N23)cc1 (stereo not drawn)	-1%	/	/	/	/
CC(C)(C)c1ccc(C(=O)NNC(=S)NCC2CCCO2)cc1 (stereo not drawn)	3%	-27%	26	0%	9
CC(=O)c1ccc2c(c1)C1C=CCC1C(c1ccncc1)N2 (stereo not drawn)	-10%	81%	97*	17%	18*
